About 79,000 compounds went through this panel and 15% of them were active in at least one assay; those are over-represented in the sample as a whole. Values without a mark were called inactive. Active and inactive are the calls of the source. Cut-off read from the data, not from the text of the source: active = growth inhibition above about 70%; inactive = the rest.

One test is described as follows: NCI Yeast Anticancer Drug Screen. Data for the mec2-1 strain (AID 157). The following applies: S. cerevisiae mec2-1 strain, at 11.0 µM, hits give high values. Summed up:
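Growth inhibition is read against vehicle-treated controls after compound exposure of the mec2-1 yeast strain, which is defective in DNA damage repair or cell cycle control.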
As for `C/C(=N\O)C1CC2C=C(C#N)C1N(Cc1ccccc1)C2` (centres undefined), the growth inhibition is 4%.
Still for that read-out and setting: under `O=[N+]([O-])C(=C(Sc1ccccc1)Sc1ccccc1)C(Cl)=C(Cl)Cl` stands 37%; under `CCCCCCCCCC/C=C\C(=O)O`, -11%.
Take `COc1ccc(N=C2C(=O)Nc3ccc(Br)cc32)cc1`: the growth inhibition was -19%.
For the molecule `COc1ccccc1C(=O)OCC1CCCN2CCCCC12` (centres undefined), the growth inhibition is 0%.
For `CC(C)(Br)C(=O)/C=C/c1ccc(Cl)c(Cl)c1`, the growth inhibition was -1%.
For the molecule `Nc1ccccc1CC(O)C(=O)O` (centres undefined), the growth inhibition was 14%.
On to `CC(=O)N/N=C/C(C)(C)C(C)(C)/C=N/NC(C)=O`, for which the growth inhibition is 1%.
Same read-out and setting: under `CN(C)c1nc2sc3c(c2c(=O)o1)CCCC3` stands 0%; under `CC(C)OC(=O)Oc1ccccc1OC(=O)OC(C)C`, 0%.
Still for that read-out and setting: the figure for `Cc1ccc(N)c(S)c1` is -9%; for `O=C(O)c1ccccc1NC(=S)c1ccccc1` it is -26%; for `COC(=O)c1ccc(NCC2=CC(=O)C=CC2=O)cc1O` it is 70% (active).
As to `NC(N)=N/N=C\c1c2ccccc2cc2ccccc12`, the growth inhibition was -45%.
Still for that read-out and setting: the figure for `COC(=O)CSSCc1ccc([N+](=O)[O-])cc1` is 14%; for `CCS(=O)(=O)c1ccc(/C=C/C=N/NC(=S)NCC(C)C)cc1` it is 2%; for `N#CC(C(=O)Nc1ccccc1)C1=C(Cl)C(=O)c2ccccc2C1=O` (centres undefined) it is 98% (active).
Same read-out and setting: under `C[C@H](CCC(=O)NN)[C@H]1CC[C@H]2[C@@H]3CC[C@@H]4C[C@H](O)CC[C@]4(C)[C@H]3CC[C@]12C` stands 3%; under `CC[n+]1ccc2c(C)c3[nH]c4ccc(O)cc4c3c(C)c2c1`, 0%.

Still in this test, the particulars now being: S. cerevisiae mec2-1 strain, at 33.0 µM, hits give high values.
Consider `CCCc1cc(C(=O)OCC)cc(CCC)c1O`, for which the growth inhibition was -12%.
Same read-out and setting: the figure for `CC(C)[N+]([O-])(CCCNc1c2ccccc2nc2cccc([N+](=O)[O-])c12)C(C)C` is 98% (active); for `COc1cc2c3c(cccc3c1)C(=O)N(CCN(C)C)C2=O` it is -19%.
As to `NC(=O)NN=C(CS)CS`, the growth inhibition was 24%.
The same measure, in the same setting: the figure for `Cc1ccc(NC(=O)/C(Cl)=C(\Cl)C(=O)O)cc1C` is 99% (active); for `CCN(CC)CC[n+]1ccc2c(C)c3[nH]c4ccc(O)cc4c3c(C)c2c1` it is 8%; for `CC(CC(C)(C)[N+](C)(C)C)[N+](C)(C)C` (centres undefined) it is 2%.
Regarding `COc1ccc(OC)c2cc3ccccc3cc12`, the growth inhibition is 21%.
Still for that read-out and setting: under `Nc1ncncc1C(C1=C(O)COC1=O)C1=C(O)COC1=O` stands 8%; under `CSC1=NNC(SC)=NN1`, 89% (active); under `Cc1c(Cl)ccc2c1S(=O)(=O)c1cccc(Cl)c1-2`, -28%.
Consider `[O-][n+]1c2ccc(O)cc2nc2ccc(Cl)cc21`, for which the growth inhibition is 41%.
Turning to `COc1ccc2ccc3ccccc3c2c1C=O`, the growth inhibition is 0%.
Consider `Nc1ccc2c(c1)C(=O)c1cccc(N)c1C2=O`, for which the growth inhibition is 64%.
On to `O=C(c1ccc(Cl)cc1Cl)C(Cl)Cl`, for which the growth inhibition is 81% (active).
As to `COc1cc(C(=O)/C=C/c2ccccc2O)ccc1O`, the growth inhibition was 98% (active).
`O=Cc1cccc2ccc3ccccc3c12`: the growth inhibition was 1%.
Take `O=C(Nc1ccc(Cl)cc1)OCC#CCCl`: the growth inhibition was 2%.
As to `Cn1ccnc1Oc1ccc(Cl)cc1`, the growth inhibition is 17%.
On to `c1ccc2c(c1)C(=NCCCN1CCCCCC1)c1cccn1-2`, for which the growth inhibition was 0%.
Consider `C/C(=N\O)C1CC2C=C(C#N)C1N(Cc1ccccc1)C2` (centres undefined), for which the growth inhibition was 4%.
Regarding `O=[N+]([O-])C(=C(Sc1ccccc1)Sc1ccccc1)C(Cl)=C(Cl)Cl`, the growth inhibition is 46%.
As for `CCCCCCCCCC/C=C\C(=O)O`, the growth inhibition was 49%.
In the case of `COc1ccc(N=C2C(=O)Nc3ccc(Br)cc32)cc1`, the growth inhibition is -26%.
Turning to `COc1ccccc1C(=O)OCC1CCCN2CCCCC12` (centres undefined), the growth inhibition was 56%.
Turning to `CC(C)(Br)C(=O)/C=C/c1ccc(Cl)c(Cl)c1`, the growth inhibition is 1%.
For the molecule `Nc1ccccc1CC(O)C(=O)O` (centres undefined), the growth inhibition was 30%.
Still for that read-out and setting: the figure for `CC(=O)N/N=C/C(C)(C)C(C)(C)/C=N/NC(C)=O` is 2%.
Take `CN(C)c1nc2sc3c(c2c(=O)o1)CCCC3`: the growth inhibition was 26%.
For `CC(C)OC(=O)Oc1ccccc1OC(=O)OC(C)C`, the growth inhibition was 0%.
Turning to `Cc1ccc(N)c(S)c1`, the growth inhibition was 96% (active).
`O=C(O)c1ccccc1NC(=S)c1ccccc1`: the growth inhibition is -23%.
Take `COC(=O)c1ccc(NCC2=CC(=O)C=CC2=O)cc1O`: the growth inhibition is 97% (active).
Consider `NC(N)=N/N=C\c1c2ccccc2cc2ccccc12`, for which the growth inhibition is -10%.
`COC(=O)CSSCc1ccc([N+](=O)[O-])cc1`: the growth inhibition is 37%.
